{"source": "PubChem BioAssay (NCI)", "note": "The panel holds about 79,000 compounds, 15% with a hit somewhere; the sample as a whole holds those more often. Activity calls are given as the source filed them. Rule as the data show it: active = growth inhibition above about 70%; inactive = the rest."}
{"assay": "NCI Yeast Anticancer Drug Screen. Data for the rad50 strain (AID 155);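 also: 0% = growth of vehicle-only cultures of the same strain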", "details": "S. cerevisiae rad50 strain growth inhibition; at 50.0 µM; stronger effect = higher value", "how_it_was_run": "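Genetically altered yeast (DNA repair pathway); compound treatment; growth inhibition vs vehicle ctrl.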"}
{"compound": "COc1ccc2c(C)[n+]3ccc4cc(OC)c(OC)cc4c3cc2c1", "note": "(tested in a mixture with another compound)", "growth inhibition": "21.5% (inactive)"}
{"compound": "CC12CCC(C(S(=O)(=O)O)C1=O)C2(C)C", "note": "(stereo not given) (tested in a mixture with another compound)", "growth inhibition": "-1.2% (inactive)"}
{"compound": "COc1ccc(OC)c(C(O)P(=O)(c2ccccc2)c2ccccc2)c1", "note": "(stereo not given)", "growth inhibition": "12.5% (inactive)"}
{"compound": "COc1ccc(C(O)Cc2cc(=O)cc(-c3ccccc3)[nH]2)cc1", "note": "(stereo not given)", "growth inhibition": "2.2% (inactive)"}
{"compound": "COc1ccc(CCc2ccc(Cl)cc2)cc1", "growth inhibition": "6.35% (inactive)"}
{"compound": "COC(=O)[C@@]1(C(C)CC(=O)O)CCCCC1=O", "note": "(stereo not given in full)", "growth inhibition": "-11.6% (inactive)"}
{"compound": "CCOC(=O)COc1ccc(Cl)cc1C", "growth inhibition": "11.7% (inactive)"}
{"compound": "C=CCc1cc(C(=O)C(=O)c2cc(CC=C)c(OC(C)=O)c(OC)c2)cc(OC)c1OC(C)=O", "growth inhibition": "3.2% (inactive)"}
{"compound": "CCOC(=O)Sc1nccn1C", "growth inhibition": "8.05% (inactive)"}
{"compound": "OC(CSCc1ccccc1)c1ccccc1", "note": "(stereo not given)", "growth inhibition": "-17.8% (inactive)"}
{"compound": "CC1CCCCN1P(N1CCCCC1C)N1CCCCC1C", "note": "(stereo not given)", "growth inhibition": "36.4% (inactive)"}
{"compound": "O=C(O)CC(SSCc1ccccc1)C(=O)O", "note": "(stereo not given)", "growth inhibition": "5.1% (inactive)"}
{"compound": "COc1ccc(NC(=O)CC(=O)N2N=C(N(CCC#N)c3ccccc3Cl)CC2c2ccccc2)cc1", "note": "(stereo not given)", "growth inhibition": "-13.4% (inactive)"}
{"compound": "CC(=O)OC1CCC2C(C)(CCC3C2(C)CCC2(C)C4CC(C)(C)CCC4(C)CCC32C)C1C", "note": "(stereo not given)", "growth inhibition": "-15.1% (inactive)"}
{"compound": "CCN(CC)C(N)=Nc1cc2ccccc2c2ccccc12", "growth inhibition": "-16.5% (inactive)"}
{"compound": "CCOC(=O)CC/C(=C\\NC(=O)c1ccccc1)NC(=O)c1ccccc1", "growth inhibition": "-9% (inactive)"}
{"compound": "OCC(O)C(O)C(O)c1nn(-c2ccccc2)c2nc3ccccc3nc12", "note": "(stereo not given)", "growth inhibition": "3.6% (inactive)"}
{"compound": "N#CC(c1ccc(O)cc1)N1CCN(C(C#N)c2ccc(O)cc2)CC1", "note": "(stereo not given)", "growth inhibition": "-1.5% (inactive)"}
{"compound": "O=C(O)c1cccnc1-c1ccccc1", "growth inhibition": "-3.95% (inactive)"}
{"compound": "CCOC(=O)C(NC(N)=O)C(=O)OCC", "growth inhibition": "-1.05% (inactive)"}
{"compound": "CC(=O)Nc1ccccc1/C=C\\c1ccccn1", "growth inhibition": "-21.6% (inactive)"}
{"compound": "CC(=O)OC(C)c1cc2c(s1)C(=O)c1sccc1C2=O", "note": "(stereo not given)", "growth inhibition": "88.6% (active)"}
{"compound": "C=C1CN(C2=NCCO2)C1", "growth inhibition": "-17.6% (inactive)"}
{"compound": "CCC(=O)C(=O)C1CCCCC1=O", "note": "(stereo not given)", "growth inhibition": "-2.4% (inactive)"}
{"compound": "CC(=O)c1cccc(NC(=O)c2c(Br)c(Br)c(Br)c(Br)c2C(=O)O)c1", "growth inhibition": "-7.25% (inactive)"}
{"compound": "CN(/N=C/C=N/N(C)C1=NCCCCN1)C1=NCCCCN1", "growth inhibition": "-13.6% (inactive)"}
{"compound": "Cc1cc2c(cc1C)[n+](=O)c(C(=O)CC(=O)C(=O)Nc1ccccc1C)c(C)n2[O-]", "growth inhibition": "37% (inactive)"}
{"compound": "CCc1n[nH]c(=O)n1/N=C/c1c(O)ccc2ccccc12", "growth inhibition": "0.45% (inactive)"}
{"compound": "CCc1cc2c(cc1C(=O)/C=C\\c1cccc3ccccc13)C(C)(C)CCC2(C)C", "growth inhibition": "13.1% (inactive)"}
{"compound": "Cc1nc2ccc(Br)cc2c(=O)n1-c1ccc(N=Cc2ccccc2Cl)cc1", "growth inhibition": "49.8% (inactive)"}
{"compound": "O=C1c2cccc3c(Br)ccc(c23)C(=O)N1CCCN1CCOCC1", "growth inhibition": "63.5% (inactive)"}
{"compound": "COc1cc(OC)c(NC(=O)CC2SC(N)=NC2=O)cc1Cl", "note": "(stereo not given)", "growth inhibition": "9.75% (inactive)"}
{"compound": "CN1C(=O)C(O)Nc2ncncc21", "note": "(stereo not given)", "growth inhibition": "-5.15% (inactive)"}
{"compound": "BrC12c3ccccc3C(Br)(c3ccccc31)c1ccccc12", "growth inhibition": "5.95% (inactive)"}
{"compound": "N#CC1=C(c2ccccc2)C(=C2Nc3ccccc3N2)C2S/C(=C\\c3ccccc3)C(=O)N2C1=N", "note": "(stereo not given)", "growth inhibition": "21.2% (inactive)"}
{"compound": "O=C(CCCCCCC(=O)ON1C(=O)CCC1=O)ON1C(=O)CCC1=O", "growth inhibition": "-16.9% (inactive)"}
{"compound": "Cc1ccc(-c2cc(-c3ccco3)c(C#N)c(=O)[nH]2)cc1", "growth inhibition": "13.5% (inactive)"}
{"compound": "CCCCCC/C=C/C(N)=O", "growth inhibition": "5.75% (inactive)"}
{"compound": "COc1ccc(OC)c(N=Cc2ccc(C=Nc3cc(OC)ccc3OC)cc2)c1", "growth inhibition": "-8% (inactive)"}
{"compound": "O=C1c2c(ccc3c2CCC3)CC12Cc1cc3c(cc1C2)CCC3", "growth inhibition": "-33.8% (inactive)"}
